Reference: PubChem BioAssay AID1159580 (chemical genetic matrix, 2015)
The campaign covered roughly 5,500 compounds. About 2,000 (36%) were called active. Not shown: some 18% with an inconclusive outcome. Cut-off read from the data, not from the text of the source: active = normalized growth mostly below about 0.91 (no sharp cut-off); inconclusive = no clear call, values can overlap the other calls; inactive = mostly above about 0.92. The list shows a part of the results.

Assay: chemical genetic growth profiling, strain panel (AID 1159580);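 note: tested at 20 µM; growth read once vehicle control cultures reached saturation at 30 °C; 1 = growth at the plate median or of vehicle wells; lower values mean less growth of the strain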
Conditions: growth OD

Measured: normalized growth

CCC[C@H](N[C@@H](C)C(=O)N1[C@H](C(=O)O)C[C@@H]2CCCC[C@@H]21)C(=O)OCC
inactive: S. cerevisiae deletion strains, locus YJR075W, strain HOC1, active compounds read low 1.02 | S. cerevisiae deletion strains, locus YKL009W, strain mrt4, active compounds read low 1.02 | S. cerevisiae deletion strains, locus YKL068W, active compounds read low 1.03 | S. cerevisiae deletion strains, locus YKL085W, strain MDH1 (second series), active compounds read low 1.01 | S. cerevisiae deletion strains, locus YKL085W, strain MDH1, active compounds read low 1.01 | S. cerevisiae deletion strains, locus YKL160W, strain elf1, active compounds read low 1.02 | S. cerevisiae deletion strains, locus YKL190W, strain CNB1, active compounds read low 1.02 | S. cerevisiae deletion strains, locus YKR001C, strain vps1, active compounds read low 1.03 | S. cerevisiae deletion strains, locus YKR026C, strain gcn3, active compounds read low 1.02 | S. cerevisiae deletion strains, locus YKR091W, strain srl3, active compounds read low 1.02 | S. cerevisiae deletion strains, locus YLL001W, strain dnm1, active compounds read low 1.02 | S. cerevisiae deletion strains, locus YLL026W, active compounds read low 1.01 | S. cerevisiae deletion strains, locus YLL041C, strain sdh2, active compounds read low 1.01 | S. cerevisiae deletion strains, locus YLR027C, strain aat2, active compounds read low 1.01 | S. cerevisiae deletion strains, locus YLR039C, strain RIC1, active compounds read low 1.03 | S. cerevisiae deletion strains, locus YLR058C, strain SHM2, active compounds read low 1.01 | S. cerevisiae deletion strains, locus YLR102C, strain apc9, active compounds read low 1.02 | S. cerevisiae deletion strains, locus YLR113W, strain HOG1, active compounds read low 0.988 | S. cerevisiae deletion strains, locus YLR221C, strain rsa3, active compounds read low 1.01 | S. cerevisiae deletion strains, locus YLR258W, strain gsy2, active compounds read low 1.02 | S. cerevisiae deletion strains, locus YLR262C, strain YPT6 (second series), active compounds read low 1.03 | S. cerevisiae deletion strains, locus YLR262C, strain YPT6, active compounds read low 1.04 | S. cerevisiae deletion strains, locus YLR268W, strain sec22, active compounds read low 1.02 | S. cerevisiae deletion strains, locus YLR320W, strain mms22, active compounds read low 1.01 | S. cerevisiae deletion strains, locus YLR330W, strain CHS5, active compounds read low 1.01 | S. cerevisiae deletion strains, locus YLR342W, strain FKS1 (second series), active compounds read low 1.02 | S. cerevisiae deletion strains, locus YLR342W, strain FKS1, active compounds read low 1.03 | S. cerevisiae deletion strains, locus YLR357W, strain rsc2, active compounds read low 0.998 | S. cerevisiae deletion strains, locus YLR370C, strain arc18, active compounds read low 1.01 | S. cerevisiae deletion strains, locus YLR371W, strain rom2, active compounds read low 1.01 | S. cerevisiae deletion strains, locus YLR384C, strain iki3, active compounds read low 1.01 | S. cerevisiae deletion strains, locus YLR418C, strain cdc73, active compounds read low 1.01 | S. cerevisiae deletion strains, locus YML016C, strain PPZ1, active compounds read low 1.01 | S. cerevisiae deletion strains, locus YML032C, strain rad52, active compounds read low 1.02 | S. cerevisiae deletion strains, locus YML120C, strain ndi1, active compounds read low 1.02 | S. cerevisiae deletion strains, locus YML124C, strain tub3, active compounds read low 1.02 | S. cerevisiae deletion strains, locus YMR058W, strain fet3, active compounds read low 1.02 | S. cerevisiae deletion strains, locus YMR078C, strain ctf18, active compounds read low 1.03 | S. cerevisiae deletion strains, locus YMR125W, strain sto1, active compounds read low 0.994 | S. cerevisiae deletion strains, locus YMR129W, active compounds read low 1.02 | S. cerevisiae deletion strains, locus YMR205C, strain PFK2, active compounds read low 1.02 | S. cerevisiae deletion strains, locus YMR223W, strain ubp8, active compounds read low 1.03 | S. cerevisiae deletion strains, locus YMR231W, strain pep5, active compounds read low 1.02 | S. cerevisiae deletion strains, locus YMR263W, strain SAP30, active compounds read low 1.01 | S. cerevisiae deletion strains, locus YMR307W, strain GAS1, active compounds read low 0.976 | S. cerevisiae deletion strains, locus YNL067W, strain RPL9B, active compounds read low 1.01 | S. cerevisiae deletion strains, locus YNL071W, strain lat1, active compounds read low 1.01 | S. cerevisiae deletion strains, locus YNL128W, strain TEP1, active compounds read low 1.01 | S. cerevisiae deletion strains, locus YNL153C, strain GIM3, active compounds read low 1 | S. cerevisiae deletion strains, locus YNL183C, strain NPR1, active compounds read low 0.963 | S. cerevisiae deletion strains, locus YNL209W, strain ssb2, active compounds read low 1.01 | S. cerevisiae deletion strains, locus YNL233W, strain BNI4, active compounds read low 0.996 | S. cerevisiae deletion strains, locus YNL248C, strain rpa49, active compounds read low 1.01 | S. cerevisiae deletion strains, locus YNL250W, strain rad50, active compounds read low 1.02 | S. cerevisiae deletion strains, locus YNL271C, strain bni1, active compounds read low 1.02 | S. cerevisiae deletion strains, locus YNL298W, strain CLA4, active compounds read low 1.01 | S. cerevisiae deletion strains, locus YNL307C, strain MCK1, active compounds read low 1.03 | S. cerevisiae deletion strains, locus YNL322C, strain KRE1 (second series), active compounds read low 1.02 | S. cerevisiae deletion strains, locus YNL322C, strain KRE1, active compounds read low 1.01 | S. cerevisiae deletion strains, locus YNR049C, strain mso1, active compounds read low 1.02 | S. cerevisiae deletion strains, locus YNR052C, strain pop2, active compounds read low 1.02 | S. cerevisiae deletion strains, locus YOL006C, strain TOP1, active compounds read low 1.04 | S. cerevisiae deletion strains, locus YOL012C, strain htz1 0.981 | S. cerevisiae deletion strains, locus YOL147C, strain pex11, active compounds read low 1.02 | S. cerevisiae deletion strains, locus YOR001W, strain rrp6, active compounds read low 1.03 | S. cerevisiae deletion strains, locus YOR061W, strain CKA2, active compounds read low 1.01 | S. cerevisiae deletion strains, locus YOR069W, strain VPS5, active compounds read low 1 | S. cerevisiae deletion strains, locus YOR070C, strain gyp1, active compounds read low 1.02 | S. cerevisiae deletion strains, locus YOR080W, strain dia2, active compounds read low 1.03 | S. cerevisiae deletion strains, locus YOR083W, strain WHI5, active compounds read low 1.02 | S. cerevisiae deletion strains, locus YOR106W, strain vam3, active compounds read low 1.04 | S. cerevisiae deletion strains, locus YOR136W, strain idh2, active compounds read low 1.02 | S. cerevisiae deletion strains, locus YOR144C, strain elg1, active compounds read low 1.02 | S. cerevisiae deletion strains, locus YOR184W, strain ser1, active compounds read low 1.03 | S. cerevisiae deletion strains, locus YOR231W, strain MKK1, active compounds read low 0.999 | S. cerevisiae deletion strains, locus YOR265W, strain rbl2, active compounds read low 1.01 | S. cerevisiae deletion strains, locus YOR270C, strain vph1, active compounds read low 1.05 | S. cerevisiae deletion strains, locus YOR290C, strain snf2, active compounds read low 1 | S. cerevisiae deletion strains, locus YOR316C, strain cot1, active compounds read low 1.02 | S. cerevisiae deletion strains, locus YPL051W, strain arl3, active compounds read low 1.02 | S. cerevisiae deletion strains, locus YPL055C, strain LGE1, active compounds read low 1.01 | S. cerevisiae deletion strains, locus YPL078C, strain atp4, active compounds read low 1.03 | S. cerevisiae deletion strains, locus YPL106C, strain sse1, active compounds read low 1.02 | S. cerevisiae deletion strains, locus YPL240C, strain hsp82, active compounds read low 1.02 | S. cerevisiae deletion strains, locus YPL241C, strain CIN2, active compounds read low 1.03 | S. cerevisiae deletion strains, locus YPL256C, strain CLN2, active compounds read low 1 | S. cerevisiae deletion strains, locus YPR119W, strain clb2, active compounds read low 1.03 | S. cerevisiae deletion strains, locus YPR141C, strain kar3, active compounds read low 1.02 | S. cerevisiae deletion strains, locus YPR163C, strain tif3, active compounds read low 1.02 | S. cerevisiae deletion strains, locus YPR167C, strain met16, active compounds read low 1.01 | S. cerevisiae deletion strains, strain wtn01, active compounds read low 1.01 | S. cerevisiae strains, strain wild type, active compounds read low 1.01
